Measured values from the supplement of paper PMC10477191.
± gives the standard deviation of the averaged measurements.

system: Drosophila ezoana antennal basiconic sensillum ab5; assay: odor-evoked OSN spike response (post minus pre-stimulus); higher = stronger neuronal excitation; settings: odor dilution: 10^-4
Description: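 Single sensillum recordings from antennal basiconic sensilla of D. ezoana. A 500 ms pulse of odorant (10^-4 in mineral oil or DMSO) was delivered; the response is the change in action potential frequency between the 1 s pre- and post-stimulus windows (spikes/s).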

Q: For `CC(=O)c1ccccc1` [Acetophenone], which “odor-evoked OSN spike response” value is on record?
A: 77.7 ± 24 spikes/s

Q: Which “odor-evoked OSN spike response” value does the source give for `CC(=O)OC/C=C(\C)CCC=C(C)C` [geranyl acetate] here?
A: 112 ± 41 spikes/s

Q: `COc1cccc(OC)c1O` [Phenol, 2,6-dimethoxy- (powder)] was tested. Which “odor-evoked OSN spike response” value did it give?
A: 86.2 ± 29 spikes/s
